Source: PubChem BioAssay (NCATS)
“And” between values parts separate entries of the source, which are not always exact repeats. Equal values may be shown once. Records with an inconclusive call do not appear. The source made the active and inactive calls. Unless noted, calls come from the whole dose curve; as a rule, active = well fitted curve in either direction with a large enough effect (not every such curve was filed as active); inconclusive = small, poorly fitted or top-dose-only effect, or another doubt; inactive = flat fitted curve, though single readings scatter.

Tests used:
[1] = Cell Viability - BJ (AID 421; calls by dose curve;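 note: potency is the fitted concentration of half-maximal effect; cells exposed to compound for 40 hours at 37 °C before readout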); conditions: BJ fibroblast viability, qHTS
Procedure, shortened: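 Quantitative HTS: ATP depletion in BJ cells after 40 hr compound exposure in complete culture medium, detected with CellTiter-Glo; AC50 from standard Hill fits.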

[2] = Cell Viability - Jurkat (AID 426;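 active = dose-dependent loss of cell ATP signal giving a full or clear fitted curve, ranked by lower potency value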;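 note: potency is the fitted concentration of half-maximal effect; cells exposed to compound for 40 hours at 37 °C before ATP read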); conditions: qHTS
Procedure, shortened: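 Seed 5000 Jurkat E6-1 cells/well; add compound; incubate 40 hr at 37 °C; add CellTiter-Glo; wait 20 min at room temperature; read luminescence. Fit concentration-response with Hill equation for AC50.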

[3] = Cell Viability - Hek293 (AID 427;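 active = compounds whose dose-response curve shows a full or clear partial loss of cell viability, called from curve shape rather than a numeric limit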;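 note: potency is the fitted concentration of half-maximal effect; cells exposed to compound for 40 hours at 37 °C before reading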); conditions: qHTS
Procedure, shortened: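 AC50 values derive from Hill-modelled concentration-response of ATP-based luminescence, normalized between DMSO-only and 100 uM tamoxifen controls. Cells were exposed in complete culture medium for 40 hr at 37 °C before detection.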

[4] = Cell Viability - HepG2 (AID 433; calls by dose curve;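 note: potency is the fitted concentration of half-maximal effect; potency for ATP loss meaning cytotoxicity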); conditions: qHTS
Procedure, shortened: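 Read-out is luciferase-based quantitation of cellular ATP as a measure of viable HepG2 cells after 40 h treatment at 37 °C. Signal decrease is scaled between DMSO-only and 100 uM tamoxifen controls, with AC50 fitted by the Hill equation.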

[5] = Cell Viability - MRC5 (AID 434; calls by dose curve;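 note: potency is the fitted concentration of half-maximal effect; cells exposed to compound for 40 hours at 37 °C; potency reflects cytotoxicity seen as loss of intracellular ATP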); conditions: MRC5 lung fibroblast viability, qHTS
Procedure, shortened: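 qHTS cytotoxicity in human lung fibroblast MRC5 cells; 40 hr treatment, 37 °C; cellular ATP by luciferase luminescence; DMSO = 0%, 100 uM tamoxifen = 100% inhibition; Hill-fit AC50.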

[6] = Cell Viability - SK-N-SH (AID 435; calls by dose curve;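 note: potency is the fitted concentration of half-maximal effect; compound exposure lasted 40 h at 37 °C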); conditions: SK-N-SH neuroblastoma cell viability qHTS
Procedure, shortened: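 Luminescent ATP signal served as the viability read-out after 40 hours of compound treatment of human neuroblastoma SK-N-SH cells. Concentration-response data, scaled between DMSO and 100 uM tamoxifen, gave AC50 values by standard Hill modeling.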

[7] = biological target: Mitogen-activated protein kinase 10 (Mus musculus) (UniProt Q61831); test: JNK3 AlphaScreen Assay (AID 530); conditions: JNK3 lysate, c-Jun phosphorylation; series mostly up to 57.1 µM;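 note: kinase came from lysate of stimulated human HepG2 cells; signal reports phosphorylation of biotinylated GST-cJun 1-79 at Ser73 with 10 µM ATP; % is set by controls: 0 for no effect and ±100 for the full control effect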
Procedure, shortened: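 Room-temperature AlphaScreen kinase assay; pre-activated HepG2 lysate as JNK3 source, biotin-GST-cJun(1-79) substrate, 10 uM ATP, compound 15 min preincubation.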

[8] = Cell Viability - N2a (AID 540; active = well fitted curve in the direction sought with a large enough effect; an effect the other way counts as inactive or inconclusive;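 note: cells exposed to compound for 40 h at 37 °C; plate controls were DMSO alone for no effect and tamoxifen control for full effect; nearly all actives have a fitted effect of over 45% in size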); conditions: N2a mouse neuroblastoma cell viability; activity change, negative = cytotoxicity: at 92.2 µM (top of the series)
Procedure, shortened: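 First, 1500 N2a cells per well incubate 5 hr at 37 °C; next, compounds are added and incubated 40 hr at 37 °C; finally CellTiter-Glo is added and luminescence read after 20 min, with AC50 derived by Hill modeling.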

[9] = Cell Viability - NIH 3T3 (AID 541; active = well fitted curve in the direction sought with a large enough effect; an effect the other way counts as inactive or inconclusive;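 note: plate controls were DMSO alone for no effect and tamoxifen positive control for full effect; nearly all actives have a fitted effect of over 25% in size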); conditions: NIH 3T3 cell viability, qHTS; activity change, negative = cytotoxicity: at 92.2 µM (top of the series)
Procedure, shortened: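 AC50 values reflect concentration-dependent loss of intracellular ATP in NIH 3T3 cells after 40 hr treatment in complete culture medium, quantified by luciferase-based luminescence.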

[10] = Cell Viability - HUV-EC-C (AID 542; active = well fitted curve in the direction sought with a large enough effect; an effect the other way counts as inactive or inconclusive; note: % is set by controls: 0 for no effect and ±100 for the full control effect; nearly all actives have a fitted effect of over 35% in size); conditions: HUV-EC-C endothelial cell viability, qHTS; series mostly up to 92.2 µM
Procedure, shortened: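 Decrease in cellular ATP, quantified by luciferase luminescence, reflects toxicity in normal human vascular endothelial HUV-EC-C cells given compound for 40 hr in complete culture medium. Values are AC50s from concentration-response curves.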

[11] = Cell Viability - H-4-II-E (AID 543; active = well fitted curve in the direction sought with a large enough effect; an effect the other way counts as inactive or inconclusive; note: % is set by controls: 0 for no effect and ±100 for the full control effect; nearly all actives have a fitted effect of over 35% in size); conditions: H-4-II-E rat hepatoma viability; series mostly up to 92.2 µM
Procedure, shortened: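 Here, cytotoxicity is measured in the rat hepatoma line H-4-II-E as loss of intracellular ATP after 40 hr compound treatment, detected by luciferase luminescence.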

[12] = Cell Viability - SH-SY5Y (AID 544; active = well fitted curve in the direction sought with a large enough effect; an effect the other way counts as inactive or inconclusive;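 note: 0% = DMSO alone and -100% = 100 µM tamoxifen; nearly all actives have a fitted effect of over 55% in size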); conditions: SH-SY5Y neuroblastoma cell viability; viability change, negative = cytotoxic: at 92.2 µM (top of the series)
Procedure, shortened: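 Cytotoxicity is scored as a concentration-dependent fall in intracellular ATP in human SH-SY5Y cells treated 40 hr in complete culture medium. Potency is expressed as AC50 from a Hill equation fit.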

[13] = Cell Viability - Renal Proximal Tubule (AID 545; active = well fitted curve in the direction sought with a large enough effect; an effect the other way counts as inactive or inconclusive;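 note: 0% = DMSO only and -100% = 100 µM tamoxifen; nearly all actives have a fitted effect of over 40% in size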); conditions: renal proximal tubule cells viability, primary cells of rat origin; series mostly up to 91.7 µM
Procedure, shortened: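 Luminescent ATP signal (CellTiter-Glo) served as the viability read-out after 40 hr compound exposure of freshly isolated rat proximal tubule cells at 37 °C. Concentration-dependent ATP loss was fitted with the Hill equation to give AC50.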

[14] = AP1 Signaling Pathway (AID 357); conditions: ME-180 AP-1-bla reporter, EGF-induced, beta-lactamase ratio, 5 h; series mostly up to 17.2 µM;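 note: ME-180 reporter cells stimulated with EGF at its EC50 level; % is set by controls: 0 for no effect and ±100 for the full control effect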
Procedure, shortened: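 Titration-series screen for positive or negative modulators of EC50 EGF-induced signaling in ME-180 cells carrying an AP-1-driven beta-lactamase reporter. After 5 hours at 37 degrees Celsius, CCF4 460nm/530nm emission ratio gave %Activity; AC50 values derived.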

[15] = Stat Signaling Pathway (AID 446); conditions: ME-180 (cervical carcinoma) SIE beta-lactamase reporter, IL-6 stimulated, 5 h; series mostly up to 17.2 µM;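 note: ME-180 cervical cancer cells given 40 pM IL-6 alongside compound; SIE-controlled beta-lactamase reporter measured as 460/530 nm FRET emission ratio; % is set by controls: 0 for no effect and ±100 for the full control effect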
Procedure, shortened: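 IL-6/STAT signaling read in ME-180 cells via an SIE beta-lactamase reporter. Stimulus was 40 pM IL-6 (its AC50) for 5 hrs, so both activation and inhibition register.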

[16] = biological target: Glucocorticoid receptor (Homo sapiens) (UniProt P04150); test: GR-GFP Redistribution (AID 450;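 active = compounds whose dose series gives a full or clear partial fitted curve of increased nuclear translocation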; note: potency is the fitted concentration of half-maximal effect); conditions: U2OS GR-GFP nuclear translocation, laser cytometry, 2 h
[17] = biological target: Glucocorticoid receptor (Homo sapiens) (UniProt P04150); test: GR-EFC Redistribution (AID 451; calls by dose curve; note: potency is the fitted concentration of half-maximal effect); conditions: CHO-K1 GR-EFC translocation, beta-gal luminescence, 2 h
Procedure, shortened: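 Translocation of GR-ED fusion to nuclear EA restores b-gal, read by luminescence after 1 h room-temperature detection. Engineered CHO-K1 biosensor cells, 1,000/well, exposed 2 h at 37 C to titrations up to 46 uM final.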

[18] = NFAT Signaling Pathway (AID 444); conditions: Jurkat NFAT-bla M1, carbachol, beta-lactamase ratio, 5 h;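 note: carbachol stimulus at about its EC50 of 1 µM final; % is set by controls: 0 for no effect and ±100 for the full control effect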
Procedure, shortened: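 Read-out: CCF4 FRET ratio (460 nm/530 nm) after 1 h RT dye loading, used for %activity and AC50 from titration series. Cells: Jurkat NFAT-β-lactamase/M1 line, treated with compound plus 1 uM carbachol for 5 h, 37 °C.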

[19] = biological target: Cytochrome P450 1A2 (Homo sapiens) (UniProt P05177); test: p450-cyp1a2 (AID 410; calls by dose curve; note: potency is the fitted concentration of half-maximal effect); conditions: recombinant CYP1A2, luciferin-ME demethylation, luminescence; series mostly up to 57 µM
Procedure, shortened: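 Inhibition was calculated relative to 57 uM furafylline (full inhibition). The reaction used human CYP1A2 at 20nM with Luciferin-ME at its Km, 100uM, driven by an NADPH-regenerating system for 60 min at room temperature.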

Chain of Cytochrome P450 1A2 (Homo sapiens) (P05177 whole entry, looked up): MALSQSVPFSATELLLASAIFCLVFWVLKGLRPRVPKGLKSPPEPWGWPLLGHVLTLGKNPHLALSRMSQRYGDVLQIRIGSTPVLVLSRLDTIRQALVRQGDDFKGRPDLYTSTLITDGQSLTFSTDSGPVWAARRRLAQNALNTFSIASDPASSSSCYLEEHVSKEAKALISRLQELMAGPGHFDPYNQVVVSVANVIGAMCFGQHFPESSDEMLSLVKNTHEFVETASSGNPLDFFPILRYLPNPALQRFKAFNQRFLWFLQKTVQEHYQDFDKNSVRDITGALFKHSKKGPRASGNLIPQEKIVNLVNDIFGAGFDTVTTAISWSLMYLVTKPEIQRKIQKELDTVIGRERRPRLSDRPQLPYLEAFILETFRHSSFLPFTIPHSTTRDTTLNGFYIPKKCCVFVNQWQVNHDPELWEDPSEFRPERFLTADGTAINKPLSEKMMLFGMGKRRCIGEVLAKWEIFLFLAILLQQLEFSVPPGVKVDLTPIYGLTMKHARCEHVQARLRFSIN
Chain of Glucocorticoid receptor (Homo sapiens) (P04150 whole entry, looked up, the tested form may be a part): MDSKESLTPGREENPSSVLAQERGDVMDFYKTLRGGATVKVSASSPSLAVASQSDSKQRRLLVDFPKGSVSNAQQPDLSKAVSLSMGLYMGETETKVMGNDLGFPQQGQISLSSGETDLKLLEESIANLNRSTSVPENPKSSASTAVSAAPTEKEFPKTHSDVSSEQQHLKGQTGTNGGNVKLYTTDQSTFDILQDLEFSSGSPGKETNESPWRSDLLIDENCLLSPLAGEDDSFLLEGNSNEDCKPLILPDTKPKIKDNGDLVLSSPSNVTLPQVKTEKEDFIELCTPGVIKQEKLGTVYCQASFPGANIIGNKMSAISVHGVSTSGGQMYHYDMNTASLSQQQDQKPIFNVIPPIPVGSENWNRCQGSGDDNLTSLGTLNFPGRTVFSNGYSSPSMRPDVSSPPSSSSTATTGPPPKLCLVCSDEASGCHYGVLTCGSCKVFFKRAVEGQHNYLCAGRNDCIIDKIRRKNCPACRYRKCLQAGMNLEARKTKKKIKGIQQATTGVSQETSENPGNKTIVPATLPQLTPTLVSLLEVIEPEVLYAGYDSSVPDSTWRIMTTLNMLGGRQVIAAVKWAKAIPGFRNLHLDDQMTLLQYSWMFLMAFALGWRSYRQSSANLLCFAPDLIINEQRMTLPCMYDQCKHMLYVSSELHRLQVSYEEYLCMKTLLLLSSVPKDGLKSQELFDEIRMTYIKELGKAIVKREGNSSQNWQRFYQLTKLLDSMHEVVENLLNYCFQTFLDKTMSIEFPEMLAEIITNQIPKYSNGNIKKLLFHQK

Nc1ccn([C@H]2CC[C@@H](CO)O2)c(=O)n1
inactive: Potency [1] > 92 µM | Potency [2] > 92 µM | Potency [3] > 92 µM | Potency [4] > 92 µM | Potency [5] > 92 µM | Potency [6] > 92 µM | outcome [7] | activity change, negative = cytotoxicity [8] -5.12% | Potency [9] | outcome [10] | Potency [11] | Potency [12] | Potency [13]

OCCN1CCN(CCCN2c3ccccc3Sc3ccc(C(F)(F)F)cc32)CC1
inactive: outcome [14] | outcome [15] | Potency [16] > 46 µM and > 20.6 µM | Potency [17] > 46 µM and > 20.6 µM | outcome [7]

CN1CCN2c3ccccc3Cc3ccccc3C2C1 (configuration not stated)
inactive: outcome [14] | outcome [15] | Potency [16] > 20.6 µM

CCOC(=O)Nc1ccc(NCc2ccc(F)cc2)nc1N
inactive: outcome [14] | activity change, negative = inhibition ([18]; at 38 µM (top of the series)) -3.88% | outcome [15] | Potency [16] > 46 µM | Potency [17] > 46 µM | outcome [7]

COc1ccccc1N1CCN(CC(O)COc2cccc3ccccc23)CC1 (configuration not stated)
inactive: outcome [14] | activity change, negative = inhibition ([18]; at 17.2 µM (top of the series)) 9.92% | outcome [15] | Potency [16] > 20.6 µM

COC(=O)Nc1nc2ccc(C(=O)c3cccs3)cc2[nH]1
active: Potency [19] 5.01 µM and 1.58 µM and 794 nM | activity change, negative = inhibition ([18]; at 17.2 µM (top of the series)) -68.4%
inactive: outcome [15] | Potency [16] > 46 µM and > 20.6 µM | Potency [17] > 46 µM and > 20.6 µM | outcome [7]

NC(CO)C(=O)NNCc1ccc(O)c(O)c1O (configuration not stated)
inactive: outcome [14] | activity change, negative = inhibition ([18]; at 17.2 µM (top of the series)) 13.6% | outcome [15]

NCCc1cnc[nH]1
inactive: outcome [14] | activity change, negative = inhibition ([18]; at 38 µM (top of the series)) 2.96% | outcome [15] | Potency [16] > 46 µM | Potency [17] > 46 µM | outcome [7]

CCCCc1oc2ccccc2c1C(=O)c1cc(I)c(OCCN(CC)CC)c(I)c1
inactive: outcome [14] | activity change, negative = inhibition ([18]; at 17.2 µM (top of the series)) 4.27% | outcome [15] | outcome [7]

COc1cc2nc(N3CCN(C(=O)C4COc5ccccc5O4)CC3)nc(N)c2cc1OC (configuration not stated)
inactive: outcome [14] | outcome [15]

CN(C)c1nc(N(C)C)nc(N(C)C)n1
inactive: outcome [14] | activity change, negative = inhibition ([18]; at 17.2 µM (top of the series)) 2.19% and 4.9% | activity change, negative = inhibition ([18]; at 38 µM (top of the series)) 6.06% | outcome [15] | Potency [16] > 46 µM and > 20.6 µM | Potency [17] > 46 µM and > 20.6 µM | outcome [7]

O=C(c1ccc(OCCN2CCCCC2)cc1)c1c(-c2ccc(O)cc2)sc2cc(O)ccc12
inactive: outcome [14] | outcome [15] | Potency [16] > 46 µM and > 20.6 µM | Potency [17] > 46 µM and > 20.6 µM

CC(C)Cc1ccc(C(C)C(=O)O)cc1 (configuration not stated)
inactive: outcome [14] | activity change, negative = inhibition ([18]; at 17.2 µM (top of the series)) -15% | outcome [15] | Potency [16] > 20.6 µM
